The values below come from PMC8384837, “Expanding the binding specificity for RNA recognition by a PUF domain”.

For this experiment, the target named is PUM1 PUF domain R4-SRS (Homo sapiens, UniProt Q14671 828-1176, N971S;H972R;Q975S). The experiment in a line: yeast three-hybrid, YBZ-1, SC-Leu-His + 0.5 mM 3-AT, 4 days. As to conditions: tags: N-Gal4 AD-HA kept; label: inside an RPR1-promoter hybrid RNA with tandem MS2 sites; ssRNA. Summed up: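 Sequencing with Illumina followed PCR amplification of the repeat regions from transformants grown four days on SC-Leu (input) or SC-Leu-His + 0.5 mM 3-AT (selection). The transformants were strain YBZ-1 with a LexA–MS2 coat fusion and a HIS3 reporter, carrying Pumilio-1 PUF domain libraries and matching RNA elements. The interaction score is the log change in variant frequency from input to selection, computed in log2 with a pseudocount of 1 for absent variants.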
Turning to “GGCUAGAACUAGUGGAUCCCCCGGCGCCCGGCGGCUCGAGCCCGGGUAAGUGUAUAUAGUCUGCAUGCCGCCGGGCGCCAUGCCUGCAGGUCGACUCUAGAAAACAUG”, the binding signal is 0.95 log2 enrichment (interaction score).

“GGCUAGAACUAGUGGAUCCCCCGGCGCCCGGCGGCUCGAGCCCGGGUAAGUGUAAAUAGUCUGCAUGCCGCCGGGCGCCAUGCCUGCAGGUCGACUCUAGAAAACAUG”: the binding signal is 3.11 log2 enrichment (interaction score).

Consider “GGCUAGAACUAGUGGAUCCCCCGGCGCCCGGCGGCUCGAGCCCGGGUAAGUGUACAUAGUCUGCAUGCCGCCGGGCGCCAUGCCUGCAGGUCGACUCUAGAAAACAUG”, for which the binding signal was 1.59 log2 enrichment (interaction score).
